This is part of a sample that, as a whole, favours compounds with a hit. Of some 83,000 tested, about 20% had one in any assay.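 Each cell line was grown in a 96-well plate and treated with one concentration of compound for 48 hours. Values below 10 were considered active.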 Unmarked numbers belong to inactive results. Active and inactive are the calls of the source.

This note sets out measurements from PubChem BioAssay (NCI).

What all share (assay): NCI-60 one-dose screen, 48 h (100 = growth as untreated, 0 = no growth, -100 = all killed)
What all share (conditions): 10 µM unless noted

In test [1] the test system is SK-MEL-2 melanoma.
Test [2] deals with EKVX NSCLC.
Test [3] deals with SN12C renal.
Test [4] deals with UO-31 renal.
In test [5] the test system is TK-10 renal.
The subject of test [6] is ACHN renal.
In test [7] the test system is CAKI-1 renal.
For test [8], the system named is A498 renal.
For test [9], the system named is CCRF-CEM leukemia.
Test [10] deals with MOLT-4 leukemia.

As for `CCOc1ccc(NC(=O)c2ccccc2-c2ccccc2C(=O)O)cc1`, the growth in [1] was 101%; in test [2] it was 101%; in [3] it was 100%; in [4], 88.7%; in test [5], 110%; in [6], 107%. For the same molecule, the growth in test [7] is 98.9%; in test [8], 93.3%; in test [9] it was 99.5%; in test [10], 83.6%.

Regarding `C[Si](C)(C)Cc1ccccc1`, the growth is 163% in [1]; 110% in test [2]; 108% in [3]; 95.9% in test [4]; 122% in [5]; 106% in [6]. In addition, the growth was 98.5% in [7], 164% in test [8], -49.7% (active) in [9] and 118% in test [10].

Take `Cn1cc(-c2csc(-c3cn(C(=O)OC(C)(C)C)c4ccccc34)n2)c2cccnc21`: the growth in [1] was 66.3%; in test [2] it was 72.3%; in test [3] it was 87.6%; in [4], 73.7%; in test [5], 102%; in test [6] it was 77.5%. Besides, the growth in test [7] was 58.7%; in test [8], 79.7%; in test [9], 56.8%; in [10], 50%.

Turning to `C[C@@H](Oc1ccc(C(=O)NS(=O)(=O)C(C)(C)C)cc1C(F)(F)F)c1ccc(Oc2ccccc2)cn1`, the growth was 38.2% in [1]; 65% in [2]; 61.2% in test [3]; 58.8% in test [4]; 79.1% in [5]; 61.8% in [6]. For the same molecule, the growth in test [7] is 38.8%; in test [8] it was -0.737% (active); in test [9] it was 25.9%; in [10], 57.3%.

In the case of `COc1ccc(-c2c(-c3nc4ccc(N5CCOCC5)cc4[nH]3)[nH]c(C)c2C(C)=O)cc1`, the growth in test [1] was 77.1%; in test [2], 42.1%; in test [3] it was 52.6%; in test [4] it was 13.8%; in test [5] it was -4.3% (active); in test [6], 34.2%. In addition, the growth is 16.9% in test [7], 27.2% in test [8], 43.4% in [9] and 51.9% in test [10].

`COc1cnc2c(c1)C(=O)c1c-2n(CCCNC2=NCCS2)c(=O)c2cc([N+](=O)[O-])ccc12`: the growth in test [1] was 73.1%; in test [2], 11.3%; in [3], 13.5%; in test [4], -71% (active); in test [5], -89.2% (active); in [6] it was -77.8% (active). Besides, the growth was 13.3% in test [7], -36% (active) in [8], -10.9% (active) in test [9] and -11.3% (active) in test [10].

For `Cc1ccc(N(CC(=O)Nc2ccc(S(=O)(=O)NC3CCN(C)CC3)cc2)S(=O)(=O)c2ccc(Cl)cc2)cc1`, the growth in test [1] was 104%; in test [2], 99.4%; in test [3], 85%; in [4], 83.3%; in [5] it was 105%; in test [6] it was 96.6%. The growth in test [7] is 89%; in test [8] it was 84.6%; in test [9], 20.9%; in test [10], 70.5%.

Take `CCN1CCN(C(=O)[C@]23CCC(C)(C)C[C@@H]2C2=CC[C@@H]4[C@@]5(C)C/C(=C/c6cccnc6)C(=O)C(C)(C)[C@@H]5CC[C@@]4(C)[C@]2(C)CC3)CC1`: the growth was 41.9% in test [1]; 25.4% in [2]; 29.5% in [3]; 33.3% in [4]; 52.4% in test [5]; 33.4% in test [6]. For the same molecule, the growth in test [7] was 31.5%; in test [8] it was 45.1%; in test [9], 33.4%; in test [10], 4.16% (active).

Take `COc1ccc(OCC(CO)N2CCN(c3ccccc3)CC2)cc1` (stereo not given): the growth in test [1] is 106%; in [2] it was 108%; in [3], 97.2%; in test [4], 86.4%; in test [5], 109%; in test [6], 104%. The growth was 90.6% in test [7], 108% in [8], 112% in test [9] and 116% in test [10].

Take `Cc1ccc(S(=O)(=O)Nc2ccc(-c3cc(-c4cccc(F)c4)c(C#N)c(=O)[nH]3)cc2)cc1`: the growth in [1] was 112%; in test [2], 83.4%; in test [3], 83.7%; in test [4], 68.6%; in test [5] it was 115%; in [6] it was 91.3%. Moreover, the growth in [7] was 60.2%; in test [8] it was 85.2%; in test [9], 68.4%; in test [10], 76.9%.

As to `Cc1ccc(C)c2c1CCC2C(C)C` (stereo not given), the growth was 110% in test [1]; 102% in test [2]; 98.6% in test [3]; 88.5% in test [4]; 95.6% in test [5]; 97.3% in [6]. For the same molecule, the growth in test [7] is 95.8%; in test [8], 110%; in test [9] it was 93.5%; in [10], 86.4%.

On to `CC(Cc1ccco1)C(=O)NC(N)=O` (stereo not given), for which the growth in test [1] was 106%; in [2], 98%; in [3] it was 103%; in [4], 91.6%; in test [5], 98.7%; in test [6] it was 108%. In addition, the growth in test [7] was 92.1%; in [8] it was 102%; in test [9] it was 98.9%; in test [10], 98.8%.

With `COc1ccc(CCN2C(=O)C(C)(C)SC2=S)cc1OC`, the growth in [1] is 107%; in test [2], 94%; in test [3], 96%; in test [4] it was 88.9%; in test [5], 96.3%; in test [6], 104%. In addition, the growth in [7] is 88.1%; in test [8], 99.3%; in [9], 92.3%; in [10], 101%.

With `O=C1OC(c2ccc(Cl)c(Cl)c2)=C/C1=C/c1cccc([N+](=O)[O-])c1`, the growth in test [1] is 102%; in [2], 91.8%; in test [3], 93%; in test [4] it was 68%; in test [5] it was 179%; in [6], 100%. Further, the growth is 91.3% in [7], 101% in test [8], 103% in test [9] and 103% in test [10].
